Many of the other results were omitted from the sample, so hits are more common in it than they were.
nsP2pro primary – CHIKV nsP2 protease inhibition, primary qHTS | Q8JUX6 | FRET peptide cleavage, nsP2pro, fluorescence 1 h | Potency, µM (titrated, usually from 24.9 µM), without a hit: at the top dose activity change, negative = inhibition, hits mostly inhibitors | actives 1.1% (n = 31,000); further: nearly all actives have a fitted effect of over 60% in size
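FRET cleavage of 2.5 uM peptide 2 by 150 nM CHIKV protease domain at pH 8.0 (Tris, Tween 20). Compounds at 7 concentrations (up to 25 uM) preincubated 15 min. Fluorescence read after 1 h at room temperature.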
nsP2 cell sec – secondary cell-based test for CHIKV nsP2 protease inhibitors. shares compounds with nsP2pro primary. cell-based CHIKV nsP2 protease reporter assay. Potency, µM (doses to about 51.1 µM), for inactives: at the top dose activity change, negative = inhibition, usual class: inhibitors. actives 10% (n = 450); further: nearly all actives have a fitted effect of over 70% in size
CHIKV NSP2 FL – selectivity test for CHIKV nsP2 protease inhibitors: full-length NSP2. AID 1964101. Potency, µM (series often up to 50.7 µM), inactives show at the highest dose activity change, negative = inhibition, actives largely listed as inhibitors. actives 39% (n = 410). shares compounds with nsP2pro primary. Full-length CHIKV NSP2 protease enzymatic counterscreen; further: nearly all actives have a fitted effect of over 65% in size
Furin counter – selectivity counter-screen for CHIKV nsP2 protease inhibitors: human furin. shares compounds with nsP2pro primary. Recombinant human furin enzymatic counterscreen, fluorogenic substrate. Potency, µM (titrated, usually from 50.6 µM), inactives show top-dose activity change, negative = inhibition, hits mostly inhibitors. actives 6% (n = 410)
nsP2 NS23 pep – nsP2pro inhibition on native NS2/3 peptide substrate | Purified CHIKV nsP2 protease, endogenous NS2/3 peptide cleavage | Potency, µM (doses to about 51 µM), for the others: at the highest dose activity change, negative = inhibition, most hits filed as inhibitors | actives 34% (n = 410) | AID 1964103 | shares compounds with nsP2pro primary; further: nearly all actives have a fitted effect of over 55% in size
Papain cs – inhibits papain in a CHIKV nsP2 protease selectivity counterscreen; shares compounds with nsP2pro primary; purified papain protease activity, enzymatic inhibition; Potency, µM (titrated, usually from 51 µM), without a hit: at the highest dose activity change, negative = inhibition, hits mostly inhibitors; actives 5% (n = 410)
Target sequence (P00784 whole entry, looked up): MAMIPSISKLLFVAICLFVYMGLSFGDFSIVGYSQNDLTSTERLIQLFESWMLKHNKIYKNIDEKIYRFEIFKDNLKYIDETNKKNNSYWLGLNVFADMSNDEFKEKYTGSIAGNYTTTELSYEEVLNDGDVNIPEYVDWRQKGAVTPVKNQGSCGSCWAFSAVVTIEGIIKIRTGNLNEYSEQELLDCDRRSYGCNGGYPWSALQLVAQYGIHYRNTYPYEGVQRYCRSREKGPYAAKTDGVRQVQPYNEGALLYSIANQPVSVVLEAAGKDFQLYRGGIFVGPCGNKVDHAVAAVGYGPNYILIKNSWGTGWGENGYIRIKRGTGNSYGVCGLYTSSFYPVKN
nsP2pro conf qHTS – confirmation of CHIKV nsP2 protease inhibitors | shares compounds with nsP2pro primary | CHIKV nsP2 protease enzymatic activity, qHTS | Potency, µM (doses to about 25.5 µM), for the others: top-dose activity change, negative = inhibition, most hits filed as inhibitors | actives 43% (n = 410) | AID 1964105; further: nearly all actives have a fitted effect of over 75% in size
HCV NS3 4A cs – inhibits HCV NS3/4A protease in an nsP2pro selectivity counterscreen; HCV NS3/4A protease biochemical counterscreen; AID 1964106; actives 20% (n = 410); shares compounds with nsP2pro primary; Potency, µM (highest dose often 50.9 µM), actives largely listed as inhibitors; further: nearly all actives have a fitted effect of over 55% in size
* = called active by the depositor; i = inactive; ? = inconclusive; [ ] = dose if it differs, or a comment. The call rests on the fitted dose curve. On the % scale 0 is the no-effect control and ±100 the full control effect; potency means the concentration at half of the fitted maximal effect.

SMILES	nsP2pro primary	others
CN(Cc1cccc(OC(F)(F)F)c1)C(=O)C1(c2ccc(Cl)cc2)CCOCC1	-7%
CN1C(=O)N(c2ccc(C#N)c(C(F)(F)F)c2)C(=O)[C@]1(CO)c1ccccc1	-5%
Cn1cc(C2=C(c3cn(CCCN)c4ccccc34)C(=O)NC2=O)c2ccccc21	9%
COc1cccc(Nc2ncnn3ccc(CN4CC[C@@H](N)[C@H](O)C4)c23)c1	39%
COCC1CN(C)CC12CCN(C(=O)COc1cccc(C)c1)CC2 (stereo not drawn)	0%
Cc1cc(NS(=O)(=O)c2ccc(NC(=O)Cc3ccc(F)c(Cl)c3)cc2)no1	5%
Cc1cc(C)cc(-c2ccc(CN3CCCC(N[S+](C)(=O)[O-])C3)cc2)c1 (stereo not drawn)	i
C=C1C(=O)O[C@@H]2C3=C(C)CCC[C@]3(C)CC[C@@]12O	3.1µM*	nsP2 cell sec=?;CHIKV NSP2 FL=?;Furin counter=-3%;nsP2 NS23 pep=18µM*;Papain cs=-10%;nsP2pro conf qHTS=?;HCV NS3 4A cs=i
COc1ccc(C2CC(=O)N3CN(C4CCCCC4)CSC3=C2C#N)c(OC)c1 (stereo not drawn)	8.9µM*	nsP2 cell sec=-5%;CHIKV NSP2 FL=18µM*;Furin counter=-9%;nsP2 NS23 pep=?;Papain cs=-8%;nsP2pro conf qHTS=?;HCV NS3 4A cs=i
COc1ccc(C=CC(=O)O)cc1	-12%
COc1ccccc1NCc1cccn1-c1nnc(N2CCCCCC2)s1	-27%
CCCCNC(=O)CN1CCN(c2ncc(NC(=O)c3ccc(Cl)cc3)cc2C(=O)O)CC1	?	nsP2 cell sec=-16%;CHIKV NSP2 FL=15µM*;Furin counter=-3%;nsP2 NS23 pep=-5%;Papain cs=-9%;nsP2pro conf qHTS=-16%;HCV NS3 4A cs=i
CC(C)=CCC1C(=O)N(c2ccccc2)N(c2ccccc2)C1=O	-4%
COc1cccc(CNC(=O)c2cn3cc(-c4cccc(OC)c4)sc3n2)c1	i
COc1ccc(C)cc1NC(=O)CCC[C@@H]1[C@H]2CCCN3CCC[C@@H](CN1Cc1cccnc1)[C@@H]23	-4%
O=C(Nc1ccc(N2CCOCC2)c(Cl)c1)c1ccc(Br)o1	?	nsP2 cell sec=18µM*;CHIKV NSP2 FL=13%;Furin counter=-13%;nsP2 NS23 pep=14%;Papain cs=-18%;nsP2pro conf qHTS=9%;HCV NS3 4A cs=i
C[C@@H](COc1ccc(Oc2ccccc2)cc1)Oc1ccccn1	-10%[39.2 µM]
Cc1nc(-c2cccs2)cc([C@H]2CN3CC[C@H]2C[C@@H]3COC(=O)NC2CCCCC2)n1	6%
CN[C@@H]1[C@H](O)[C@H](O[C@@H]2[C@H](O)[C@@H](O[C@H]3O[C@H]([C@@H](C)NC)CC[C@H]3N)[C@@H](N)C[C@H]2N)OC[C@]1(C)O	8%[5.1 µM]
O=C(CCCc1ccccc1)Nc1ccc(OC2CCNCC2)nc1	-22%
CC(=O)OC1CC(O)C(C)(C)C2CC(OC(C)=O)C3(C)C(CCC4(C)C(c5ccoc5)C(=O)C5OC543)C12C (stereo not drawn)	-27%[10 µM]
CCCCCCCCCC(=O)O	-16%
O=C1CCCC2=C1C(c1cccnc1Br)N=C(Nc1nc3ccccc3o1)N2 (stereo not drawn)	i
COc1ccc(CNS(=O)(=O)c2cc3c(cc2C)N(C)CCO3)cc1	-20%
CC(C)(C)OC(=O)N1CCN(c2ccc(NCc3cc(-c4ccc(C#N)cc4)co3)cc2)CC1	i
SMILES	nsP2pro primary	others
COc1ccc(-c2oc3c(CC=C(C)C)c(OC4OC(CO)C(O)C(O)C4O)cc(O)c3c(=O)c2OC2OC(C)C(O)C(O)C2O)cc1 (stereo not drawn)	-6%
COCCNCc1ccc(-c2cc3nccc(Oc4ccc(NC(=O)C5(C(=O)Nc6ccc(F)cc6)CC5)cc4F)c3s2)nc1	136%
COc1cc2nc(-c3cc4c(c(OC)c3)OCCNC4)cc(C)c2cc1OC	i
COc1ccccc1-c1ccc2c(n1)CN(Cc1ccccc1C)C(=O)CO2	4%[39.2 µM]
Cc1cccc(CNc2ccnc(-c3cccc4ccccc34)n2)c1	-2%
c1ccc(N2CCC(Cn3ccnc3-c3cc4n(n3)CCCNC4)C2)cc1 (stereo not drawn)	i
COC(=O)C[C@H]1C(C)(C)[C@H](OC(=O)c2ccccc2)C2CC3=C4CC(=O)O[C@@H](c5ccoc5)[C@]4(C)CCC3[C@@]1(C)C2=O (stereo partly drawn)	-18%[10 µM]
CC1CCC23COC(=O)C2=CC(O)CC3C1(C)CCC1=CC(=O)OC1O (stereo not drawn)	51%
O=C(c1cc(-c2ccco2)[nH]n1)N1CCC(n2cnc3ccccc32)C1 (stereo not drawn)	0.71µM*	nsP2 cell sec=?;CHIKV NSP2 FL=7.3µM*;Furin counter=-8%;nsP2 NS23 pep=?;Papain cs=-3%;nsP2pro conf qHTS=?;HCV NS3 4A cs=3.3µM*
O=C(Cc1nnc(-c2cc3ccccc3[nH]2)s1)Nc1cc(C(F)(F)F)ccc1Cl	-5%
N#Cc1nc(-c2cccc3ccccc23)oc1Nc1ccccc1	-3%
O=C1CCCC2=C1C(c1[nH]ncc1Cl)N=C(Nc1nc3ccccc3s1)N2 (stereo not drawn)	i
COc1ccc(-c2cc([C@H]3CN4CC[C@H]3C[C@@H]4COC(=O)NC3CCCCC3)nc(C)n2)cc1	i
CN1CCN(CCCNC(=O)C2CCc3sc(C(=O)N4CCCCCC4)cc3C2)CC1 (stereo not drawn)	-4%
COc1ccc(-c2ccc3ccccc3n2)c(OC)c1OC	i
Cc1ccc(OCC(=O)N2CCN(CCc3ccncc3)CC2)cc1	-27%
COc1cc(OC)c(C(CC(=O)N2CC(C)CC(C)C2)c2ccc3c(c2)OCO3)c(OCC(N)=O)c1 (stereo not drawn)	-5%[39.2 µM]
Cc1cc(Nc2ncnc3ccc(-c4ccc(CNCCS(C)(=O)=O)o4)cc23)ccc1Oc1ccn2ncnc2c1	1.2µM*	nsP2 cell sec=-13%;CHIKV NSP2 FL=4.1µM*;Furin counter=-13%;nsP2 NS23 pep=?;Papain cs=?;nsP2pro conf qHTS=4.5µM*;HCV NS3 4A cs=?
CC(C)n1nc(-c2ccc(NC(=O)Nc3cccc(C(F)(F)F)c3)cc2)c2c(N)ncnc21	-4%

Bioassay records from PubChem.
